In PubChem BioAssay (NCI):
The panel holds about 83,000 compounds, 20% with a hit somewhere; the sample as a whole holds those more often.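 Cell lines were cultured in 96-well plates, exposed to a single compound concentration, and assessed for percent growth 48 hours later.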 Active and inactive are the calls of the source. The calls were made as follows: active = growth percent below 10; inactive = the rest.

Key:
Experiment in all cases: NCI-60 one-dose screen, 48 h (100 = growth as untreated, 0 = no growth, -100 = all killed)
Details in all cases: 10 µM unless noted
[1] = tested on: BT-549 breast
[2] = tested on: MDA-MB-435 melanoma
[3] = tested on: SW-620 colon
[4] = tested on: MCF7 breast
[5] = tested on: HCT-116 colon
[6] = tested on: HCC-2998 colon
[7] = tested on: KM12 colon

Measured: growth

Clc1ccc(-c2nc(-c3cccs3)no2)c(Cl)c1
inactive: [1] 83% | [2] 111% | [3] 88.1% | [4] 29.2% | [5] 94.6% | [6] 68% | [7] 99.3%

CCCc1cc(=O)n2c(C(=O)Nc3ccccc3OC)c(C(=O)Nc3ccc(F)cc3)sc2n1
active: [1] -14.2% [30 µM]
inactive: [2] 65.8% [30 µM] | [3] 64.1% [30 µM] | [4] 52.7% [30 µM] | [5] 27.2% [30 µM] | [7] 76.6% [30 µM]

COc1ccc(-c2nn(-c3ccccc3)cc2/C=C2\SC(=S)N(CCc3ccc(O)cc3)C2=O)cc1
inactive: [1] 103% | [2] 84.4% | [3] 87.6% | [4] 70.5% | [5] 90.2% | [6] 107% | [7] 81.5%

NNC(=O)C1CC2c3ccccc3C1c1ccccc12 (stereo not drawn)
inactive: [1] 102% | [2] 106% | [3] 108% | [4] 101% | [5] 108% | [6] 101% | [7] 115%

CCN(CC)CCNc1ccc(Cl)cc1Cl
inactive: [1] 106% | [2] 111% | [3] 104% | [4] 107% | [5] 96.8% | [6] 97.4% | [7] 110%

CCN(CC)c1ccc(CN(CC(=O)c2ccc(Cl)c(Cl)c2)Cc2ccccc2)cc1
inactive: [1] 109% | [2] 106% | [3] 96% | [4] 95.5% | [5] 104% | [6] 107% | [7] 109%

COC(=O)CC1=C(C)/C(=C/c2[nH]c(-c3ccc[nH]3)cc2OC)N=C1C
active: [2] -4.71% | [3] 4.66% | [4] -3.82% | [5] -33.6%
inactive: [1] 22.3% | [6] 11.3% | [7] 10.2%

COc1ccc(/C=N/NC(=O)c2ccc(S(C)(=O)=O)cc2)cc1OC
inactive: [1] 109% | [2] 109% | [3] 99.8% | [4] 92.4% | [5] 89% | [6] 98.5% | [7] 95.8%

Cc1nc2cc(NC(=O)CN3CCN(CCN4C(=O)c5cccc6cccc(c56)C4=O)CC3)ccc2s1
inactive: [1] 70.1% | [2] 57.8% | [3] 31.4% | [4] 32.5% | [5] 22.3% | [6] 59.4% | [7] 51.6%

Cn1cc(-c2csc(-c3cn(C)c4ncccc34)n2)c2cc(F)cnc21
inactive: [1] 85.7% | [3] 61.7% | [4] 58% | [5] 72.5% | [6] 77.3% | [7] 60.7%
active: [2] 8.5%

CCOc1cccc(C2CC(=O)Nc3cc4c(cc32)OCO4)c1 (stereo not drawn)
inactive: [1] 82.4% | [2] 29.2% | [3] 84.2% | [4] 82.8% | [5] 80.7% | [6] 86.4% | [7] 72.3%

NC(=O)NN=C(C1CC1)C1CC1
inactive: [1] 106% | [2] 105% | [3] 98.6% | [4] 92.9% | [5] 102% | [7] 104%

COc1ccc(OC)c(NC(=O)c2cc3oc4ccccc4c3cc2O)c1
inactive: [1] 89.1% | [2] 105% | [3] 104% | [4] 83.3% | [5] 106% | [7] 99.5%

Cc1c(C(N)=O)sc2nc(SCC(=O)Nc3ccc(Cl)cc3)n(-c3ccccc3)c(=O)c12
inactive: [1] 69.1% | [2] 112% | [3] 128% | [4] 104% | [5] 103% | [6] 109% | [7] 118%

COc1ccc(C2=NN(C(=O)c3cc(OC)c(OC)c(OC)c3)C(c3ccc(C#N)cc3)C2)cc1OC (stereo not drawn)
inactive: [1] 28.6% | [3] 16.1% | [4] 27% | [5] 13.6% | [6] 35.2% | [7] 15.1%
active: [2] -40.4%

O=C(Nc1nc(-c2ccccc2)cs1)c1cc(O)c(O)c(O)c1
inactive: [1] 46% | [2] 61% | [3] 39.7% | [4] 58.4% | [5] 25.9% | [7] 64.7%

N#Cc1c2ccccc2c2n1-c1ccccc1OC(c1ccccc1)C2=O (stereo not drawn)
active: [1] 9.32%
inactive: [2] 24.1% | [3] 56.9% | [4] 72.4% | [5] 11.3% | [7] 16%

CC/C=C\C=C/C(=O)N/C=C/CC1Cc2cccc(O)c2C(=O)O1 (stereo not drawn)
active: [2] -52.1%
inactive: [1] 75.2% | [3] 26.9% | [4] 67.3% | [5] 33.8% | [7] 42.1%

CCC1(c2ccccc2)Oc2ccccc2-n2c(C#N)c3ccccc3c2C1=O (stereo not drawn)
inactive: [1] 104% | [2] 106% | [3] 107% | [4] 85.1% | [5] 86.7% | [7] 102%

COc1cc(/C=C/C(=O)c2ccc(F)cc2)ccc1OCCCCCOc1cc2c(cc1OC)C(=O)N1CCCC1C=N2 (stereo not drawn)
inactive: [4] 16%
active: [1] -58% | [2] -87.5% | [3] -46.6% | [5] -23.9% | [7] -63.4%

NC(N)=N/N=C(/c1ccccc1)c1ccc(Cl)cc1
inactive: [1] 70.2% | [3] 47.6% | [4] 11.3% | [5] 24.9% | [7] 28.3%
active: [2] -54.4%

O=C1N(C2CCCCC2)C(=O)N1C1CCCCC1
active: [7] 7.4%
inactive: [1] 33.6% | [2] 57.4% | [3] 48.5% | [5] 44.2% | [6] 49.3%

COC1CC2CCC(C)C(O)(O2)C(=O)C(=O)N2CCCCC2C(=O)OC(C(C)CC2CCC(O)C(OC)C2)CC(=O)C(C)C=C(C)C(O)C(OC)C(=O)C(C)CC(C)/C=C/C=C/C=C1C (stereo not drawn)
inactive: [1] 32.5% | [2] 43.6% | [3] 64.5% | [5] 49.5% | [6] 50.4% | [7] 69.8%

CCCc1nn(C)c2c(=O)[nH]c(-c3cc(S(=O)(=O)N4CCN(C)CC4)ccc3OCC)nc12
inactive: [1] 94.5% | [2] 100% | [3] 115% | [5] 98.8% | [6] 108%

NCCCc1nnc(CCC(=O)c2nc3ccccc3[nH]2)o1
inactive: [1] 103% | [2] 105% | [3] 108% | [5] 100% | [6] 98.1%

COc1ccc(-c2csc(NC(=O)c3cc(O)c(O)c(O)c3)n2)cc1
inactive: [1] 66.9% | [2] 64.4% | [3] 56.8% | [4] 60.6% | [5] 49.5% | [7] 84.8%

Cc1c(N(C)CS(=O)(=O)O)c(=O)n(-c2ccccc2)n1C
inactive: [1] 96.5% | [2] 103% | [3] 108% | [5] 105% | [6] 121% | [7] 109%

Cc1c(C(N)=O)sc2ncn(Cc3ccccc3)c(=O)c12
inactive: [1] 62.6% | [2] 53.7% | [3] 103% | [4] 99.8% | [5] 94.7% | [7] 110%

Cn1c(=O)c2nc(SCc3ccccc3)n(C)c2n(C)c1=O
inactive: [1] 107% | [2] 113% | [3] 106% | [4] 106% | [5] 98.9% | [7] 104%

COc1cc(OC)c2cc(C(=O)O)c(=O)oc2c1
inactive: [1] 77.5% | [2] 76.8% | [3] 103% | [4] 94.2% | [5] 103% | [7] 114%

CCOC(=O)/C(=C/c1ccccc1)C(=O)c1ccccc1
inactive: [1] 73.4% | [2] 50.8% | [3] 70.9% | [4] 41.1% | [5] 39.4% | [7] 67.1%

O=C(Nc1ccc(Oc2ccc(NC(=O)Nc3ccc([N+](=O)[O-])cc3)cc2)cc1)Nc1ccc([N+](=O)[O-])cc1
active: [1] -21.5% | [2] 5.67% | [4] -7.4% | [5] -6.3% | [7] -5.89%
inactive: [3] 10.8%

CN(C)c1ccc(/C=C\c2ccnc3ccccc23)cc1
inactive: [2] 33.6% | [3] 87.7% | [4] 39.1% | [5] 62.6% | [7] 55.8%
active: [1] -0.99%

COc1cc(/C=C2\CCC/C(=C\c3ccc(OCC4CO4)c(OC)c3)C2=O)ccc1OCC1CO1 (stereo not drawn)
active: [2] -32.3% | [3] -23% | [4] -6.99% | [5] -54.7% | [7] -0.568%
inactive: [1] 30.3%

CC1(C)OC(=O)C(=Cc2ccccc2Br)C(=O)O1
inactive: [1] 107% | [2] 98% | [3] 96.2% | [4] 102% | [5] 79.3% | [7] 108%

O=C(/C(=C/c1cccc([N+](=O)[O-])c1)c1ccccc1)c1ccccc1
inactive: [1] 33.1% | [3] 10.9% | [4] 26.7% | [7] 18.3%
active: [2] 7.47% | [5] 8.24%

CCCCSc1cc(C)nc(N)n1
inactive: [1] 88.8% | [2] 97.2% | [3] 97.8% | [4] 94.5% | [5] 90.7% | [7] 98.8%

COc1cc2c(C#N)n3c(c2cc1OC)C(=O)C(c1ccccc1)Oc1ccccc1-3 (stereo not drawn)
active: [1] -7.13%
inactive: [2] 55.5% | [3] 87.6% | [4] 93.9% | [5] 27.9% | [7] 23.4%
